Reference: PubChem BioAssay (NCATS)
Results filed as inconclusive are left out. Activity calls are given as the source filed them. Calls come from the whole dose curve; as a rule, active = well fitted curve in the direction sought with a large enough effect; inconclusive = small, poorly fitted or top-dose-only effect, or another doubt; inactive = no such curve, though single readings can be large; an effect the other way counts as inactive or inconclusive.

How the values were obtained:
[1] = molecular target: Rap guanine nucleotide exchange factor 3 (Homo sapiens) (UniProt O95398); experiment: Confirmatory qHTS for agonist of cAMP-regulated guanine nucleotide exchange factor 3 (EPAC1) (AID 1645881);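 note: EPAC1 catalysed release of BODIPY-GDP from Rap1B seen as fluorescence loss; 100% = effect of cAMP agonist control; nearly all actives have a fitted effect of over 75% in size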
[2] = molecular target: Rap guanine nucleotide exchange factor 4 (Homo sapiens) (UniProt Q8WZA2); experiment: Confirmatory qHTS for agonist of cAMP-regulated guanine nucleotide exchange factor 4 (EPAC2) (AID 1645884);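 note: nucleotide exchange releases bodipy-GDP from Rap1 and this lowers its fluorescence; % is set by controls: 0 for no effect and ±100 for the full control effect; nearly all actives have a fitted effect of over 65% in size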
[3] = molecular target: Rap guanine nucleotide exchange factor 4 (Homo sapiens) (UniProt Q8WZA2); experiment: Confirmatory qHTS for antagonist of cAMP-regulated guanine nucleotide exchange factor 4 (EPAC2) (AID 1645885); note: nearly all actives have a fitted effect of over 25% in size; note: potency is the fitted concentration of half-maximal effect; for activity change, negative = inhibition: % is set by controls: 0 for no effect and ±100 for the full control effect
[4] = molecular target: Rap guanine nucleotide exchange factor 3 (Homo sapiens) (UniProt O95398); experiment: Counterscreen qHTS for antagonist of cAMP-regulated guanine nucleotide exchange factor 3 (EPAC1) (AID 1645888);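 note: fluorescence loss as bound BODIPY-GDP is released from Rap1B; % of control where 0% means no effect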
Method in brief: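 Measured: fluorescence of BODIPY-GDP bound to Rap1B, which falls as exchange proceeds. Conditions include 50 uM competing GDP, 5 and 30 min reads, and a later cAMP challenge for antagonist detection.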

Rap guanine nucleotide exchange factor 3 (Homo sapiens), sequence (O95398 whole entry, looked up): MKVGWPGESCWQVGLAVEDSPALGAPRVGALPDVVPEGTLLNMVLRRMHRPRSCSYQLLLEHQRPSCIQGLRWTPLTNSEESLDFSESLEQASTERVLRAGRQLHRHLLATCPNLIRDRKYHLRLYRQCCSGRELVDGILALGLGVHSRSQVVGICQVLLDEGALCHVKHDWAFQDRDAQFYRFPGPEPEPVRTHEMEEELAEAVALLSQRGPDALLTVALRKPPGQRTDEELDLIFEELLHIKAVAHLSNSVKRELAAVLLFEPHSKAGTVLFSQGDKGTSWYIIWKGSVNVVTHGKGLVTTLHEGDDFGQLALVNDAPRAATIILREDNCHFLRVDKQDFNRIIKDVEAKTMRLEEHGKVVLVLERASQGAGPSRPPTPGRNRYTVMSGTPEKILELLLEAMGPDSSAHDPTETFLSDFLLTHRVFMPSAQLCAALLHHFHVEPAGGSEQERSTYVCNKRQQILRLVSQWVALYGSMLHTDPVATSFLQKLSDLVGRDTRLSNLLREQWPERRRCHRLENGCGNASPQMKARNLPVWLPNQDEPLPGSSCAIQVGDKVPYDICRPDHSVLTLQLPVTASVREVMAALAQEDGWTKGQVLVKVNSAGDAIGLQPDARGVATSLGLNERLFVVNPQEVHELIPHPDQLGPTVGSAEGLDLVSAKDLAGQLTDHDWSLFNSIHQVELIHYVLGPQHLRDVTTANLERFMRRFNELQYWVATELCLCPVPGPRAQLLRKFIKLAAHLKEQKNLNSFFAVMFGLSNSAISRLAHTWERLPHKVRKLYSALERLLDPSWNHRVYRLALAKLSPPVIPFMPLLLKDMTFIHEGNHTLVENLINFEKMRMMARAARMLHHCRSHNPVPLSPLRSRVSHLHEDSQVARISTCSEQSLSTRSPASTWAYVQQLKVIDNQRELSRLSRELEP
Rap guanine nucleotide exchange factor 4 (Homo sapiens), sequence (Q8WZA2 whole entry, looked up): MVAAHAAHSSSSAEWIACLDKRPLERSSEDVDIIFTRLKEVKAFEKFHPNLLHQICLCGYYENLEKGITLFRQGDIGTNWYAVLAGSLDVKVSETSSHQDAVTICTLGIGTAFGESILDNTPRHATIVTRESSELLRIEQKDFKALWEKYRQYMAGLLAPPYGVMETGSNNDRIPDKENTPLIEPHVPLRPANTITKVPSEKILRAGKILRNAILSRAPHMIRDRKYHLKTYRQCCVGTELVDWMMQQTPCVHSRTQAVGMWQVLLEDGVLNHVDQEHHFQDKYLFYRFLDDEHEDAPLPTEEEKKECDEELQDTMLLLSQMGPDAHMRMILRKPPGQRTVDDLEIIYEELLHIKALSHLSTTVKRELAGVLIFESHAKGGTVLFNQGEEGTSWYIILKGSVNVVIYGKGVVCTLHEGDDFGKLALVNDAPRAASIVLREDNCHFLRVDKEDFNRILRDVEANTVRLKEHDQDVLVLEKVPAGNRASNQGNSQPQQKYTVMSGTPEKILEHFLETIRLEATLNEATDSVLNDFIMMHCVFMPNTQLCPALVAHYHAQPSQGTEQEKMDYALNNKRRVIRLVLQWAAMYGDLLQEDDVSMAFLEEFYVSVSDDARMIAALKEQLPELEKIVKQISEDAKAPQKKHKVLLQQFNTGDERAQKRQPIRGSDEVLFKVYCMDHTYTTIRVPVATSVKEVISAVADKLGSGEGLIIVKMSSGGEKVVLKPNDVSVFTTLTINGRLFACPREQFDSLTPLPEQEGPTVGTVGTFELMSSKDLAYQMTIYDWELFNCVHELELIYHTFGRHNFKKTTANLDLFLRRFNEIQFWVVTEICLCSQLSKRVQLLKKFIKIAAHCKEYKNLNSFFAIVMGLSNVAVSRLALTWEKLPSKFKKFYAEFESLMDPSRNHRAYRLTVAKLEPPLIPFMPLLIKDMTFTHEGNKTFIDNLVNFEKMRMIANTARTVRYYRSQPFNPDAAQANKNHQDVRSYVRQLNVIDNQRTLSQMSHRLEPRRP

COC(=O)CC1(C(=O)OC)Oc2ccc(Br)cc2C(=O)N1c1cccc(Cl)c1Cl (stereo unspecified)
active: Potency [3] 1.69 µM
inactive: Potency [1] | Potency [2] | Potency [4]

CCn1c(=O)c2sccc2n2c(CCCC(=O)N3CCN(c4cc(Cl)ccc4C)CC3)nnc12
inactive: Potency [1] | Potency [2] | Potency [3] | Potency [4]

Nc1c2c(=O)[nH]c(O)cc2nn1-c1ccccc1
inactive: Potency [1] | Potency [2] | Potency [3] | Potency [4]

CCOC(=O)c1c(C)oc2nc(C)nc(N(C)Cc3ccccc3)c12
inactive: Potency [1] | Potency [2] | outcome [3] inactive [at 12.7 µM] | Potency [4]

O=C1c2cccc3cc([N+](=O)[O-])cc(c23)C(=O)N1/N=C/c1ccc(O)cc1O
inactive: Potency [1] | Potency [2] | Potency [3] | Potency [4]

COc1cc(OC)cc(C(=O)Nc2ccc(NC(=O)c3ccco3)c(Cl)c2)c1
inactive: Potency [1] | Potency [2] | Potency [3] | Potency [4]

CN(CC(=O)Nc1cccc(F)c1)C(=O)c1cccc(S(=O)(=O)N2CC3(C)CC2CC(C)(C)C3)c1 (stereo unspecified)
inactive: Potency [1] | activation [2] 8% [at 17.1 µM, percent relative to cAMP agonist control] | Potency [3] | activity change, negative = inhibition [4] -23.1% [at 30.8 µM]

CC(C)C1COC(c2cccn2Cc2ccccc2Cl)=N1 (stereo unspecified)
inactive: Potency [1] | activation [2] 14.2% [at 17.1 µM, percent relative to cAMP agonist control] | Potency [3] | activity change, negative = inhibition [4] -4.02% [at 30.8 µM]

CCC(=O)NC(c1ccc(OC)cc1)c1c(O)ccc2ccccc12 (stereo unspecified)
inactive: Potency [1] | Potency [2] | Potency [3] | Potency [4]

CCN(CC)CC#CC(OC)(c1ccccc1)c1ccccc1
inactive: Potency [1] | Potency [2] | Potency [3] | Potency [4]

CC(NC(=O)/C(C#N)=C/c1ccc([N+](=O)[O-])o1)c1ccccc1 (stereo unspecified)
inactive: Potency [1] | activation [2] 5.83% [at 17.1 µM, percent relative to cAMP agonist control] | Potency [3] | activity change, negative = inhibition [4] 20.7% [at 30.8 µM]

Cc1cc(N2CCOCC2)ccc1/C=C1/SC(=O)NC1=O
inactive: Potency [1] | Potency [2] | Potency [3] | Potency [4]

CCOc1ccc(C(=O)N2CC(=O)Nc3ccc(C)cc3C2c2ccc(F)cc2)cc1OCC (stereo unspecified)
inactive: Potency [1] | Potency [2] | outcome [3] inactive [at 12.7 µM] | Potency [4]

O=C1CCCC2=C1C(c1ccc(O)c(O)c1)Nc1ccc3ccccc3c12 (stereo unspecified)
inactive: Potency [1] | Potency [2] | Potency [3] | Potency [4]

Cc1cccc(NC(=O)CN2C(=O)S/C(=C\c3cccn3-c3cccc(C(=O)O)c3)C2=O)c1
inactive: Potency [1] | Potency [2] | Potency [3] | Potency [4]

Cc1occc1-c1nnc(SCC(=O)c2cc3ccccc3oc2=O)o1
inactive: Potency [1] | activation [2] -0.174% [at 17.1 µM, percent relative to cAMP agonist control] | Potency [3] | activity change, negative = inhibition [4] -0.143% [at 30.8 µM]

O=C1C=C(NS(=O)(=O)c2ccccc2)C(=O)c2ccccc21
inactive: Potency [1] | Potency [2] | Potency [3] | Potency [4]

CCOc1ccc(N2C(=O)C3Sc4[nH]c(=O)sc4C(/C=C/c4ccccc4)C3C2=O)cc1 (stereo unspecified)
inactive: Potency [1] | activation [2] 4.64% [at 17.1 µM, percent relative to cAMP agonist control] | Potency [3] | activity change, negative = inhibition [4] 18.3% [at 30.8 µM]

Cc1nnc(SCC(=O)NCc2ccccc2F)c2nn(-c3ccc(Cl)cc3)c(C)c12
inactive: Potency [1] | Potency [2] | Potency [3] | Potency [4]

CCc1nc2c(OCC3CCCCC3)cccn2c1N(C)C(=O)c1ccc(C)cc1
inactive: Potency [1] | Potency [2] | Potency [3] | Potency [4]

Cc1ccc(C)c(N2CCN(C(=O)c3ccc4c(=O)n5c(nc4c3)CCCCC5)CC2)c1
inactive: Potency [1] | activation [2] 5.24% [at 17.1 µM, percent relative to cAMP agonist control] | Potency [3] | activity change, negative = inhibition [4] -18% [at 30.8 µM]

CN(C)S(=O)(=O)c1ccc(N2CCCC2)c(C(=O)NCC2COc3ccccc3O2)c1 (stereo unspecified)
inactive: Potency [1] | Potency [2] | Potency [4]
active: Potency [3] 30.1 µM

Cc1ccc(C(=O)c2cn(Cc3cccc(F)c3)c3nc(C)ccc3c2=O)cc1
inactive: Potency [1] | Potency [2] | Potency [3] | Potency [4]

COc1ccc(OC)c(NC(=O)C(C)Oc2ccc(Br)cc2)c1 (stereo unspecified)
inactive: Potency [1] | Potency [2] | Potency [3] | Potency [4]

CCCCc1ccc(NS(=O)(=O)c2cc3c4c(c2)CC(=O)N4CCC3)cc1
inactive: Potency [1] | Potency [2] | Potency [3] | Potency [4]

Cc1cccc(-n2ccnc2SCC(=O)Nc2ccc(F)cc2F)c1C
inactive: Potency [1] | Potency [2] | Potency [3] | Potency [4]

Oc1ccc2ccccc2c1/C=N/c1nc2c(s1)CCCC2
inactive: Potency [1] | Potency [2] | Potency [3] | Potency [4]

CC(c1ccccc1)n1cc2c(c1-c1ccccc1Br)c(=O)n(C)c(=O)n2C (stereo unspecified)
inactive: Potency [1] | Potency [2] | Potency [3] | Potency [4]

CCOC(=O)C1CCN(c2c(C(=O)c3ccc(C)cc3)cnc3ccc(F)cc23)CC1
inactive: Potency [1] | Potency [2] | Potency [3] | Potency [4]

CCc1nc2c(OCCC3CCCCC3)cccn2c1N(C)C(=O)c1ccc(C)cc1
inactive: Potency [1] | Potency [2] | Potency [3] | Potency [4]

Cc1cccc(-c2nc3c(cnn3-c3ccccc3)c(=O)n2-c2cccc(Cl)c2)c1
inactive: Potency [1] | Potency [2] | outcome [3] inactive [at 12.7 µM] | Potency [4]

CCOC(=O)c1cnc2ccc(C(=O)OC)cc2c1Nc1ccccc1CC
inactive: Potency [1] | Potency [2] | Potency [3] | Potency [4]

CCCc1ccc2oc(C(=O)NCCc3nc(C(=O)OCC)cs3)c(C)c2c1
inactive: Potency [1] | activation [2] -3.74% [at 17.1 µM, percent relative to cAMP agonist control] | Potency [3] | activity change, negative = inhibition [4] -14.7% [at 30.8 µM]

Cc1ccc(C)c(Cn2c(C3CC(=O)N(c4ccccc4C)C3)nc3ccccc32)c1 (stereo unspecified)
inactive: Potency [1] | Potency [2] | Potency [3] | Potency [4]

O=C(N/N=C/c1coc2ccc(Cl)cc2c1=O)c1cc(O)cc(O)c1
inactive: Potency [1] | Potency [2] | Potency [3] | Potency [4]

CCCc1nc2ccc(C(=O)OC)cn2c1Cc1ccc(C)cc1
inactive: Potency [1] | Potency [2] | Potency [3] | Potency [4]

COCOCCn1cc(CN2CCS(=O)(=O)N(Cc3ccc(-c4ccccc4)cc3)C(CC(C)C)C2=O)nn1 (stereo unspecified)
inactive: Potency [1] | activation [2] 4.12% [at 17.1 µM, percent relative to cAMP agonist control] | activity change, negative = inhibition [4] -6.67% [at 30.8 µM]
active: Potency [3] 3.01 µM

CCOc1ccccc1Oc1ncnc2c1oc1ccccc12
inactive: Potency [1] | Potency [2] | outcome [3] inactive [at 12.7 µM] | Potency [4]

CN1CCN(c2cc(N3CCN(C(=O)c4ccco4)CC3)c3c4c(onc24)-c2ccccc2C3=O)CC1
inactive: Potency [1] | Potency [2] | Potency [3] | Potency [4]

Oc1ccc(Cc2ccc(Cl)cc2)c(O)c1
inactive: Potency [1] | activation [2] 7.91% [at 17.1 µM, percent relative to cAMP agonist control] | Potency [3] | activity change, negative = inhibition [4] -18.2% [at 30.8 µM]

O=C(CC(c1ccccc1)c1cc(Cl)ccc1O)N1CCCC1 (stereo unspecified)
inactive: Potency [1] | Potency [2] | Potency [3] | Potency [4]

CCc1nc2c(OCc3ccc(OC(F)F)cc3)cccn2c1N(C)C(=O)c1cccs1
inactive: Potency [1] | Potency [2] | Potency [3] | Potency [4]

COCCN1C(=O)c2[nH]nc(-c3ccccc3O)c2C1c1ccc(Cl)c(Cl)c1 (stereo unspecified)
inactive: Potency [1] | Potency [2] | Potency [3] | Potency [4]

Cc1ccc(N(Cc2cccs2)C(=O)c2ccc(Br)o2)cc1
inactive: Potency [1] | Potency [2] | Potency [3] | Potency [4]

O=C(Nc1ccc(S(=O)(=O)Nc2nccs2)cc1)c1cc(-c2ccccn2)nc2ccccc12
inactive: Potency [1] | activation [2] 4.2% [at 17.1 µM, percent relative to cAMP agonist control] | Potency [3] | activity change, negative = inhibition [4] -7.32% [at 30.8 µM]

Cc1cccc(NC(=O)CN2C(=O)N/C(=C\c3ccccc3OCc3ccc(C(=O)O)cc3)C2=O)c1
inactive: Potency [1] | Potency [2] | Potency [3] | Potency [4]

O=C(CSc1nnc(-c2cnccn2)n1Cc1ccco1)c1ccc(Cl)cc1
inactive: Potency [1] | Potency [2] | Potency [3] | Potency [4]

CC(C)N(Cc1ccccc1)C(=O)c1nc(-c2ccc(Cl)cc2)n2c1CCCCC2
inactive: Potency [1] | Potency [2] | outcome [3] inactive [at 12.7 µM] | Potency [4]

CCOC(=O)c1ccc(NC(=O)CC2Nc3cccc4cccc(c34)NC2=O)cc1 (stereo unspecified)
inactive: Potency [1] | Potency [2] | Potency [3] | Potency [4]

C=CCN1C(=O)[C@@H]2Cc3c([nH]c4ccccc34)C(c3ccc(O)cc3)N2C1=S (stereo partly specified)
inactive: Potency [1] | Potency [2] | Potency [3] | Potency [4]

COc1cc(C2NC(=O)c3c(sc4c3CCN(C)C4)N2)cc(Br)c1OC(=O)c1ccc(C)cc1 (stereo unspecified)
inactive: Potency [1] | Potency [2] | outcome [3] inactive [at 12.7 µM] | Potency [4]

CC(=O)Nc1ccc(N(C(=O)Cn2nnc3ccccc32)C(C(=O)NC2CCCC2)c2ccc(O)c(O)c2)cc1 (stereo unspecified)
inactive: Potency [1] | Potency [2] | Potency [4]
active: Potency [3] 95.3 µM

COc1ccccc1-c1nnc(SCC(=O)c2ccc(C3CCCCC3)cc2)n1Cc1ccco1
inactive: Potency [1] | Potency [2] | Potency [3] | Potency [4]

Cc1ccc(-c2nc3c(c(=O)[nH]c(=O)n3Cc3ccccc3)n2C)o1
inactive: Potency [1] | Potency [2] | Potency [3] | Potency [4]
